Sampled rows, rich in hits. Any-hit rate of the full collection: about 0.5%.
Tat transport – E. coli Tat export inhibitors, primary screen, MC4100, TorA-mCherry reporter, fluorescence, single point; 0.036% of 340,000 active; inhibition, % at 10 µM;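 active = mean replicate inhibition at least 50% and at least half of replicates individually reaching 50%; inconclusive = only one of the two criteria met; inactive = neither criterion met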;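 note: exported cargo escapes ClpAP degradation while cytoplasmic cargo is degraded and loses fluorescence; 0% = median of neutral control wells and 100% = median of NaSCN control wells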
E coli growth-1 – E. coli V3065 growth inhibition, primary screen, counter-screen for AddAB inhibitor project, absorbance, OD600. 18 h. inhibition, % at 11.9 µM. 0.27% of 330,000 active;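 active = inhibition above the campaign's mean inhibition across all tested compounds plus 3 SD, cut at about 9.9% in these data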;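 note: uninfected addAB+ strain grown without phage in ampicillin broth; 0% = DMSO wells and 100% = ciprofloxacin 0.95 µg/ml wells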
AddAB inh – growth inhibition of E. coli expressing H. pylori AddAB, primary screen, AddAB inhibitor project, absorbance | inhibition, % at 11.9 µM | 0.29% of 330,000 active; in the data active = inhibition above about 12%;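 note: 0% = vehicle wells of infected cells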
phage Ecoli inh – growth loss of phage-infected E. coli, primary screen, RecBCD inhibitor project, absorbance, with phage, HTS. AID 651602, 2012. 0.26% of 360,000 active. inhibition, % at 11.9 µM; in the data active = inhibition above about 11%
E coli growth-2 – E. coli growth inhibition, primary screen, OD600; Escherichia coli growth, 23 h; active compounds read low; OD600 absorbance (test concentration not listed); 0.21% of 330,000 active;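 active = OD600 absorbance below the run mean of sample wells minus 3.6 SD, in any replicate, cut at about 0.56 in these data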
AddAB conf – growth loss of phage-infected E. coli expressing H. pylori AddAB, confirmation, AddAB inhibitor project, absorbance, E. coli V3065, T4 phage, triplicate. inhibition, % at 11.9 µM. OD; T4 phage with gene 2 nonsense mutations. shares compounds with AddAB inh. 64% of 880 active;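 active = mean inhibition above a set limit taken from the earlier primary screen, cut at about 13% in these data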;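 note: higher means less bacterial growth since AddAB block lets phage replicate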
RecBCD counter – growth loss of RecBCD+ E. coli with mutant T4 phage, counter-screen for AddAB inhibitor project, absorbance, V66 E. coli. shares compounds with AddAB inh. OD growth. inhibition, % at 11.9 µM. 73% of 880 active;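 active = mean inhibition above the mean of solvent-only control wells plus 3 SD, cut at about 4% in these data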;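 note: optical density read after an 18 h incubation at 37 °C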
Bact viability – bacterial viability inhibition counter-screen, confirmation, counter-screen for AddAB inhibitor project, absorbance; shares compounds with AddAB inh; absorbance (AddAB counterscreen); inhibition, % at 11.9 µM; 35% of 880 active; in the data active = inhibition above about 25%
* hit, by the source's call; ? = inconclusive; nt = no result shown.

SMILES	Tat transport	E coli growth-1	AddAB inh	phage Ecoli inh	E coli growth-2	AddAB conf	RecBCD counter	Bact viability
CCCC(=O)Nc1ccc(C(=O)N/N=C/c2ccc([N+](=O)[O-])o2)cc1	-21	22*	18*	10	nt	100*	12*	28*
Cc1c(NC(=O)C(C)OC(=O)c2cccc(S(=O)(=O)N3CCOCC3)c2)c(=O)n(-c2ccccc2)n1C (stereo not drawn)	nt	-1	-2	1	0.68	nt	nt	nt
Cc1[nH]n(-c2ccccc2)c(=O)c1C(=O)c1ccc(Cl)cc1	-1	96*	97*	0	0.68	0	-2	-6
O=C1CN(S(=O)(=O)c2cc(Br)ccc2Br)CCN1	-3	0	2	2	0.69	nt	nt	nt
CCn1cc(C(=O)OCC(=O)c2cc(C)n(-c3ccccc3)c2C)c(=O)c2ccc(C)nc21	0	0	0	0	0.64	nt	nt	nt
COc1cccc(/C=N\NC(=O)c2ccc(Cn3cc(Br)c([N+](=O)[O-])n3)o2)c1O	-4	9.9*	16*	10	nt	31*	7.1*	20
O=C(NNC(=O)C1CCN(S(=O)(=O)c2ccccc2C(F)(F)F)CC1)c1ccccc1O	-24	10	14*	9	0.69	13*	8.8*	11
O=C(Nc1ccc(Cl)c(C(F)(F)F)c1)C1CCCN(S(=O)(=O)c2cnc[nH]2)C1 (stereo not drawn)	-4	1	7	6	0.73	nt	nt	nt
CCCc1cc(C(=O)Nc2cc(C)on2)no1	3	96*	100*	2	0.63	1	3	3
COc1cc(/C=N\NC(=O)c2ccc(Cn3cc(Br)c([N+](=O)[O-])n3)o2)cc(OC)c1O	7	23*	44*	9	nt	52*	5.6*	39*
O=C(Nc1nc(-c2cccs2)cs1)c1ccc([N+](=O)[O-])o1	-19	7	13*	10	0.52*	85*	7.5*	13
CCOc1ccccc1N(C)C(=O)c1sc2ncn(CC(=O)N3CCCCC3C)c(=O)c2c1C (stereo not drawn)	5	0	5	0	0.7	nt	nt	nt
CC(C)CC(=O)Nc1ccccc1N1CCN(C(=O)c2ccccc2)CC1	-7	-1	-3	0	0.74	nt	nt	nt
Cc1ccc(-c2cc(C(=O)Nc3ccncc3)c3ccccc3n2)cc1	2	1	-1	3	0.71	nt	nt	nt
Cc1cc(C)nc(SCc2ccc(C(=O)N/N=C/c3cccc(O)c3O)cc2)n1	8	7	12*	5	nt	-1	5.0*	-3
C/C(=C\C(=O)OCCCCCCCCC(=O)O)C[C@@H]1OC[C@H](C[C@@H]2O[C@H]2[C@@H](C)[C@H](C)O)[C@@H](O)[C@H]1O	128*	6	18*	10	nt	7	18*	2
COc1ccc(N2C(=O)C(=O)/C(=C(/O)c3ccc(C)cc3)C2c2cccnc2)cc1 (stereo not drawn)	-4	2	2	-1	nt	nt	nt	nt
Cc1nc2oc3c(=O)[nH]cnc3c2c2c1COC(C)(C)C2	0	-1	31*	0	0.68	-1	0	-3
Cc1ccc(OCC(=O)N2CCc3ccccc32)c([N+](=O)[O-])n1	4	19*	24*	8	0.67	46*	5.4*	43*
CC(NC(=O)CN1CCOCC1)c1ccc(F)cc1 (stereo not drawn)	-5	16*	15*	1	0.65	2	0	-2
O=C(N/N=C\c1cccc(F)c1)c1ccc(Cn2cc(Br)c([N+](=O)[O-])n2)o1	-6	19*	27*	6	nt	54*	7.7*	41*
CCCCn1nnc(NC(=O)c2ccc(-c3ccccc3[N+](=O)[O-])o2)n1	14	-1	3	4	0.62	nt	nt	nt
O=C(NC(=S)NNC(=O)c1ccccc1O)c1ccc(F)cc1	5	16*	13*	10	0.72	15*	18*	16
CCn1cc(C(=O)O)c(=O)c2cnc(N3CCN(C(=S)Nc4ccc(F)cc4)CC3)nc21	nt	25*	18*	-3	0.6	25*	1	10
Cc1ccc(NCCN(C)C)c2c(=O)c3cc(O)ccc3sc12	-9	nt	nt	1	nt	nt	nt	nt
SMILES	Tat transport	E coli growth-1	AddAB inh	phage Ecoli inh	E coli growth-2	AddAB conf	RecBCD counter	Bact viability
COc1ccc(S(=O)(=O)N2CCOCC2)cc1NC(=O)c1ccc(Cl)cc1	6	0	0	4	0.68	nt	nt	nt
Cn1cnc(Sc2ncnc3nc[nH]c23)c1[N+](=O)[O-]	6	17*	26*	11	nt	53*	10*	33*
Cc1ccc(C(=O)NNC(=S)NC(=O)c2ccco2)cc1	-11	9	13*	5	0.47*	7	10*	3
O=C(Nc1ccc(Cc2ccncc2)cc1)c1cccc([N+](=O)[O-])c1	5	2	2	3	0.67	nt	nt	nt
O=c1c2ccccc2[nH]c2ccccc12	-8	5	14*	9	0.57	6	4.8*	3
COc1cc([N+](=O)[O-])ccc1N1C(=O)CC(Sc2nccc(C)n2)C1=O (stereo not drawn)	-7	-3	-1	0	0.67	nt	nt	nt
CC1CCCN(Cc2nc3c(c(=O)n(C)c(=O)n3C)n2Cc2c(F)cccc2Cl)C1 (stereo not drawn)	-11	16*	99*	-1	0.78	-1	1	-2
COc1ccc(S(=O)(=O)N2CCC(C(=O)N3CCc4ccccc4C3)CC2)cc1C	3	0	-1	1	0.76	nt	nt	nt
CCCNC(=O)c1cccc(Cn2cc(Br)c([N+](=O)[O-])n2)c1	7	11*	15*	6	0.68	31*	3	32*
CC(=O)Nc1cccc(NC(=O)CSc2ccc(-c3ccccn3)nn2)c1	-5	4	5	10	0.64	nt	nt	nt
CCOc1cc(C=NNC(=O)C(=O)NCC2CCCO2)ccc1OCC(=O)N1CCOCC1 (stereo not drawn)	nt	nt	nt	nt	0.65	nt	nt	nt
CCC(=O)NC(c1ccc(C)cc1)c1cc([N+](=O)[O-])c2cccnc2c1O (stereo not drawn)	0	-1	2	2	0.71	nt	nt	nt
C/C(=N\OCc1nc2ccccc2c(=O)n1/N=C/c1cc([N+](=O)[O-])ccc1O)c1ccccc1	-4	9	13*	3	nt	-2	2	0
COc1ccc(NC(=O)COc2ccc(C)nc2[N+](=O)[O-])cc1S(N)(=O)=O	-5	12*	15*	7	0.62	46*	7.8*	29*
COc1cccc(-c2cccc(NC(=O)C3CCN(Cc4ccc(C)o4)CC3)c2)c1	5	-1	4	1	0.69	nt	nt	nt
CCn1cc(C(=O)NCc2ccccn2)c(=O)c2cc(F)c(N3CCN(C)CC3)cc21	5	93*	98*	6	nt	99*	16*	98*
NC(=O)NOCc1ccccc1	10	5	98*	4	0.7	-2	1	-4
